The values that follow come from PubChem BioAssay (Tox21).

Inconclusive results are not listed. Unmarked numbers belong to inactive results. Active and inactive are the calls of the source. The call rests on the fitted dose curve; in most records, active means well fitted cell-killing curve with a large enough effect in the repeat runs; inconclusive means weak or mixed curves, or effect the other way; inactive means no such curve, though single readings can be large or run the other way.
On the % scale 0 is the no-effect control and ±100 the full control effect; potency means the concentration at half of the fitted maximal effect.

A short description of the test: qHTS assay to identify aromatase inhibitors - cell viability counter screen (AID 743084).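 Further: cells stimulated with testosterone during compound exposure; nearly all actives have a fitted effect of over 55% in size.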 The conditions noted are these: MCF-7 aro ERE viability, CellTiter-Fluor, 24 h; series mostly up to 70.3 µM; activity change, negative = cytotoxicity: at the top concentration. (In general: In qHTS, concentration-response curves come from the screen itself.)
In the case of `CC(C)=CCN1CC[C@]2(C)c3cc(O)ccc3C[C@H]1[C@H]2C`, the “activity change, negative = cytotoxicity” value is -6.61%.

As for `CN[C@@]1(c2ccccc2Cl)CCCCC1=O`, the “activity change, negative = cytotoxicity” value was -2%.

Regarding `CCNC1(c2cccs2)CCCCC1=O` (stereo not given), the “activity change, negative = cytotoxicity” value is 5.57% [at 32.5 µM].

For the molecule `CNC(C)CC1CCCCC1` (stereo not given), the “activity change, negative = cytotoxicity” value was 14.4%.

Consider `CCC1(c2ccccc2)C(=O)NC(=O)N(C)C1=O` (stereo not given), for which the “activity change, negative = cytotoxicity” value is -2.98%.

Regarding `COc1cc([C@@H]2c3cc4c(cc3[C@@H](O)[C@H]3COC(=O)[C@H]23)OCO4)cc(OC)c1O`, the “activity change, negative = cytotoxicity” value is -18.3%.

Consider `CN1CC[C@@]23CCCC[C@@H]2[C@@H]1Cc1ccc(O)cc13`, for which the “activity change, negative = cytotoxicity” value is -0.0775%.

In the case of `CNC(C)Cc1ccccc1` (stereo not given), the “activity change, negative = cytotoxicity” value is -0.756%.

As to `CN[C@@H](C)Cc1ccccc1`, the “activity change, negative = cytotoxicity” value is 5.35%.

Consider `CCCCNC(C)(C)[P+](=O)O`, for which the “activity change, negative = cytotoxicity” value was 4.38%.

For the molecule `O=C1C[C@@H]2OCC=C3CN4CC[C@]56c7ccccc7N1[C@H]5[C@H]2[C@H]3C[C@H]46` (tested in a mixture with another compound), the Potency entry was “inactive”.

Turning to `C/C=C(\CC)C(=O)NC(N)=O`, the “activity change, negative = cytotoxicity” value is -2.73%.

In the case of `C[C@]12CCC(=O)C[C@@H]1CC[C@@H]1[C@@H]2CC[C@@]2(C)[C@H]1CC[C@]2(C)O`, the “activity change, negative = cytotoxicity” value was 17.8%.

Regarding `Cc1nnc2n1-c1ccc(Cl)cc1C(c1ccccc1)=NC2`, the “activity change, negative = cytotoxicity” value was 5.54%.

On to `N#CC(C#N)=Cc1cc(O)c(O)c(O)c1`, for which the Potency is 26.6 µM (active).

Consider `O=C(O)CCCO`, for which the “activity change, negative = cytotoxicity” value was 0.368% [at 95 µM].

Regarding `Oc1ccc2c3c1O[C@H]1[C@@H](O)C=C[C@H]4[C@H](C2)NCC[C@@]341`, the “activity change, negative = cytotoxicity” value is -0.028%.

For `O=P1(N(CCCl)CCCl)NC(OO)CCO1` (stereo not given), the “activity change, negative = cytotoxicity” value was -3.09%.

With `COC(=O)[C@H]1[C@@H](OC(=O)c2ccccc2)C[C@@H]2CC[C@H]1N2C`, the “activity change, negative = cytotoxicity” value is 1.02%.

As to `O=C1CN=C(c2ccccc2)c2cc(Cl)ccc2N1`, the “activity change, negative = cytotoxicity” value was 5.74%.
